In this assay the test system is Plasmodium falciparum NF54. As to the kind of experiment: growth inhibition relative to untreated control; higher = more inhibition. Particulars: 72 h. The essentials:
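Growth inhibition was measured by SYBR Green fluorescence, normalised to untreated wells and corrected for background from uninfected erythrocytes. The parasites were P. falciparum NF54 ring stages (1% hematocrit, 1% parasitemia) exposed to single 5 μM or 1 μM doses of test compounds for 72 h at 37 °C, in either minimal RPMI or minimal RPMI containing 2.2 μM folate, 7.3 μM pABA, 7.3 μM pHBA, 111 μM tyrosine, 90 μM phenylalanine and tryptophan.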

The mark [1] stands for this setting: 1 µM, MM + chorismate end-products (CM screening medium).
Where [2] appears, read: 5 µM, MM + chorismate end-products (CM screening medium).

Where only a bound is given, the exact number is not on record here.

Turning to `COc1cc(C2=NCCN2)ccc1-n1cc(-c2cccc(C3=NCCN3)c2)nn1`, the growth inhibition under setting [1] turned out to be 51.9%; the growth inhibition (1 µM, minimal medium (MM)) was 55%; the growth inhibition under setting [2] was 66.5%; the growth inhibition (5 µM, minimal medium (MM)) amounted to 19.2%.
`NCC(c1cccs1)S(=O)(=O)c1ccccc1` (stereo not drawn): the growth inhibition reads like this: under setting [1], 36.2%; (1 µM, minimal medium (MM)) less than 0%; under setting [2], less than 0%; (5 µM, minimal medium (MM)) 4.01%.
Take `CNC1C(OC2C(OC3C(O)C(O)C(N=C(N)N)C(O)C3N=C(N)N)OC(C)C2(O)C=O)OC(CO)C(O)C1O` (stereo not drawn): the growth inhibition is, setting by setting: under setting [1], 20.4%; (1 µM, minimal medium (MM)) 29.2%; under setting [2], less than 0%; (5 µM, minimal medium (MM)) 8.51%.
The like results for `CS(=O)(=O)c1ccc(C(=O)N(CC2CCCO2)c2nc3ccccc3s2)cc1[N+](=O)[O-]` (stereo not drawn) were, in that order, less than 0%, 31.2%, 72.3% and 55.5%.
The corresponding values for `COc1cc(NC(=O)Cc2nn(C)c(=O)c3ccccc23)ccc1Cl` are 16.1%, 5.71%, 15.2% and less than 0%.
The corresponding values for `OC[C@H]1O[C@@H](n2c3ccc(Cl)cc3c3c(-c4cc5ccccc5o4)ncnc32)C(O)[C@H]1O` (stereo partly drawn) are 1.89%, 13.6%, 63.8% and 30%.
For `Cc1ccc2nc(Cl)c(CNCc3cccs3)cc2c1`, the growth inhibition reads like this: under setting [1], 49.9%; (1 µM, minimal medium (MM)) 31.9%; under setting [2], less than 0%; (5 µM, minimal medium (MM)) less than 0%.
In the case of `CC(C)(C)c1cc(C(=O)Nc2cccnc2)cc(C(=O)Nc2cccnc2)c1`, the growth inhibition under setting [1] was determined as 88.9%; the growth inhibition (1 µM, minimal medium (MM)) stood at 94.2%; the growth inhibition under setting [2] is 87.5%; the growth inhibition (5 µM, minimal medium (MM)) was 88.6%.
The like results for `O=C(Nc1ccc2c(c1)B(O)OC2)c1ccccc1C(F)(F)F` were, in that order, 69.1%, 67.8%, 74.6% and 87%.
On to `O=C(C1CCN(c2nnnn2-c2ccccc2)CC1)N1CCc2ccccc2C1`, for which the growth inhibition is, setting by setting: under setting [1], 43.4%; (1 µM, minimal medium (MM)) 33%; under setting [2], less than 0%; (5 µM, minimal medium (MM)) less than 0%.
Consider `Cc1nnc(NC(=O)c2cn(-c3ccccc3)nc2-c2ccccc2C)o1`, for which the growth inhibition by setting is: under setting [1], 89.2%; (1 µM, minimal medium (MM)) 87.7%; under setting [2], 83.6%; (5 µM, minimal medium (MM)) 83.6%.
`CNCCC(Oc1ccc(C(F)(F)F)cc1)c1ccccc1` (stereo not drawn): the growth inhibition by setting is: under setting [1], 10.2%; (1 µM, minimal medium (MM)) less than 0%; under setting [2], less than 0%; (5 µM, minimal medium (MM)) 2.19%.

For the origin of these results see the supplement of paper PMC6763611.
